Assay outcomes (PubChem BioAssay)
Rab2A wt mod = changes GTP binding to wildtype dog Rab2A, up or down; AID 760; P61105; 190,000 compounds, 0.19% hits; GST-Rab2 wt beads, Bodipy-GTP binding, flow cytometry; GTP binding activity, % at 10 µM;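 active = GTP binding activity at least 20 points away from 100%, either lowered or raised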
HRas wt GTP = human HRas wildtype GTP binding, change in either direction | GST-Ras wt beads, Bodipy-FL-GTP binding, flow cytometry; actives lie on both sides | GTP binding activity, % at 10 µM | P01112 | AID 759 | 190,000 compounds, 0.14% hits;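 active = GTP binding activity at least 20% away from the 100% baseline, either lowered as inhibitor or raised as activator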
Target sequence (P01112 whole entry, looked up): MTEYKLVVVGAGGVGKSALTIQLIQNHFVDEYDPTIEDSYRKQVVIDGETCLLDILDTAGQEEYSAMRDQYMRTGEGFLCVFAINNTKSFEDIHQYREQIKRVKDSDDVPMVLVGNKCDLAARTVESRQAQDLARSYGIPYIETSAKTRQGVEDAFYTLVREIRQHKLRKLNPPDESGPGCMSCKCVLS
Rab7 wt GTP bind = dog Rab7 wildtype GTP binding, inhibitors and activators; GST-Rab7 beads, fluorescent GTP binding, flow cytometry; actives lie on both sides; untreated = 100%, excess cold GTP = 0%; GTP binding activity (percent of control), % at 10 µM; 190,000 compounds, 0.055% hits; AID 758;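 active = fluorescent GTP binding to Rab7 beads changed by at least 20 points from the 100% baseline, either direction, mostly lower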;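 also: median green fluorescence of bound Bodipy-FL-GTP per Rab7 bead population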
Cdc42 wt GTP = modulators (inhibitors or activators) of GTP binding to human Cdc42 wildtype. P60953. GST-Cdc42 beads, Bodipy-GTP binding, flow cytometry; actives lie on both sides. percent activity (GTP binding), % at 10 µM. 190,000 compounds, 0.2% hits. AID 761;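 active = percent activity GTP binding at least 20 points away from the 100% baseline, either down as inhibitor or up as activator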;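 also: median bead fluorescence of bound Bodipy-FL-GTP at 100 nM; below 100% means less GTP binding so inhibitor and above means activator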
Target sequence (P60953 whole entry, looked up): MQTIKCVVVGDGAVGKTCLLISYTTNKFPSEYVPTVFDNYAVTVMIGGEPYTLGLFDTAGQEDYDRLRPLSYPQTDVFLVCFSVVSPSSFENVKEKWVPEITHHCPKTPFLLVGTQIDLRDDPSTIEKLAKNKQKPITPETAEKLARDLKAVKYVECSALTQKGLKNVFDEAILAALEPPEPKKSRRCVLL
Rac1 mut GTP = modulators of GTP binding to human Rac1 activated mutant | P63000 | GST-Rac1 activated beads, fluorescent GTP binding, flow cytometry; actives lie on both sides; 100% means binding = to untreated wells | percent activity (GTP binding), % at 10 µM | 190,000 compounds, 0.11% hits | AID 764;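 active = GTP binding at least 20 percentage points away from the 100% baseline, in either direction, so actives lie on both sides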
Rac1 wt GTP bind = modulators of human Rac1 wildtype GTP binding; AID 757; P63000; 190,000 compounds, 0.27% hits; GTP binding activity (% of control), % at 10 µM; GST-Rac1 beads, fluorescent GTP binding, flow cytometry; actives lie on both sides; 0 = cold GTP competed, 100 = untreated;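 active = GTP binding activity at least 20 points away from the 100% control level, either lower or higher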
Numbers stand for hits; i = inactive; [ ] = dose if it differs, or a comment. An excerpt weighted towards active compounds, which were near 0.4% of everything screened.

SMILES	Rab2A wt mod	HRas wt GTP	Rab7 wt GTP bind	Cdc42 wt GTP	Rac1 mut GTP	Rac1 wt GTP bind
CCOC(=O)Nc1ccc(Cc2ccncc2)cc1	i	i	i	i	i	i
Cc1c(NS(=O)(=O)c2ccc3c(c2)Cc2ccccc2-3)c(=O)n(-c2ccccc2)n1C	i	i	i	78	76	i
Nc1nc(CN2CCN(c3ccccc3F)CC2)nc(N2CCCc3ccccc32)n1	i	i	i	79.0	i	i
O=C(NCc1cccnc1)C(=O)Nc1ccc([N+](=O)[O-])cc1	i	i	i	i	i	i
Cc1ccc([N+](=O)[O-])cc1-c1ccc(/C=C(\C#N)c2[nH]nc(N)c2C#N)o1	i	i	i	i	i	79
CC(=O)Nc1ccc(/C=N/N2CCCCC2)cc1	i	i	i	i	i	i
Cn1c(=O)c2c(ncn2CC(=O)OCC(=O)Nc2ccccc2)n(C)c1=O	i	i	i	i	i	i
O=C(NC1CCCCC1)C(c1ccco1)N(Cc1ccco1)C(=O)c1ccco1 (configuration not stated)	i	64	i	i	i	i
CC(=O)Nc1ccc(/C=N/NC(=O)CCN2CCN(c3ccccc3)CC2)cc1	75	79	i	76	i	74
NC(=O)CSc1ccc(-c2ccc(F)cc2)nn1	i	i	i	i	i	i
CCOP(=O)(OCC)C(Nc1ccc(C)cc1)c1ccco1 (configuration not stated)	i	i	i	i	i	i
Cc1oc2c(O)c(O)ccc2c(=O)c1-c1cnn(-c2ccccc2)c1	i	i	i	i	i	i
O=C(COc1ccccc1/C=C\c1[nH]c(=O)[nH]c(=O)c1[N+](=O)[O-])Nc1ccccc1	77	79	i	73	77	79
Cc1c[n+](C)ccc1CC1C([N+](=O)[O-])=C[N-]c2ncnn21 (configuration not stated)	i	i	i	i	i	i
O=C(O)/C=C/C(=O)Nc1cccnc1	31	38	20	31	34	34
NC(N)=NS(=O)(=O)c1ccc(NC(=S)NC(=O)c2ccc3c(c2)OCO3)cc1	i	i	i	i	i	123[activator]
CC(C)Cn1c(N)c(S(=O)(=O)c2cccs2)c2nc3ccccc3nc21	i	i	i	i	i	i
CCOC(=O)N1CCN(/C=C(\C#N)c2nc3ccccc3s2)CC1	129[activator]	121[activator]	120[activator]	i	i	124[activator]
COc1ccc(CCNC(=O)Nc2ccc([N+](=O)[O-])cc2)cc1OC	i	i	i	i	i	i
CCOC(=O)c1c(NC(=O)C(=O)N/N=C/c2ccc(OCC)cc2)sc2c1CCCCC2	i	i	i	i	i	i
CCCn1nnc(NC(=S)NC(=O)c2cccs2)n1	i	i	i	i	i	i
COc1cc2c(-c3ccc(O)cc3)nc3c(c(C)nn3-c3ccccc3)c2cc1OC	i	i	i	i	i	i
Cc1ccccc1-c1nnc(-c2ccc(Cl)cc2)o1	i	i	i	i	i	i
O=C(O)COc1ccccc1/C=N/NC(=O)c1cc(-c2ccc(F)cc2)nc2ccccc12	i	i	i	i	i	78
CC(C)(C)NC(=O)CSc1nccn1Cc1ccccc1	i	i	i	77	i	75
SMILES	Rab2A wt mod	HRas wt GTP	Rab7 wt GTP bind	Cdc42 wt GTP	Rac1 mut GTP	Rac1 wt GTP bind
O=C(CSc1ccc2nnc(-c3ccncc3)n2n1)Nc1nccs1	i	i	i	79	i	71
Cc1sc2nc3c4ccccc4c(NCc4ccco4)nn3c(=O)c2c1C	74	76	i	75	i	i
O=C(Nc1cccc(-c2nnc(-c3ccco3)o2)c1)c1ccccc1	i	i	i	i	i	76
O=C(O)c1ccccc1COc1ccccc1Cl	i	i	i	i	i	i
Cc1ccc(/C=C2/SC(=O)NC2=S)o1	i	i	i	i	i	i
Cc1c(NS(=O)(=O)c2cccc(C(=O)OCC(=O)N(C)C3CCCCC3)c2)c(=O)n(-c2ccccc2)n1C	i	i	i	i	i	i
